ALR inh: human ALR oxidase inhibition via reduced H2O2 | P55789 | purified ALR, DTT oxidation, H2O2 HRP-luminol luminescence | inhibition, % (concentration not given with the values) | 290,000 compounds, 3.8% hits | AID 485317;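 active = mean replicate inhibition above about 79%, with every replicate also reaching it, limit read from the data; inconclusive = only one of the two criteria met; inactive = mean below limit and not every replicate reaching it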
Target sequence (P55789 whole entry, looked up): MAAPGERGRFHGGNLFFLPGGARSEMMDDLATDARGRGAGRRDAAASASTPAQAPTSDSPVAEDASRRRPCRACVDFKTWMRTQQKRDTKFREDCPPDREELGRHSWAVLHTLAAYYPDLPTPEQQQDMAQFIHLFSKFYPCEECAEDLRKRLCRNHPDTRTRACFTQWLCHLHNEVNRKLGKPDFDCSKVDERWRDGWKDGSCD
M18AAP inhibitor: blocks P. falciparum M18 aspartyl aminopeptidase; recombinant PfM18AAP, H-Glu-NHMec fluorogenic cleavage; inhibition, % at 7.35 µM; 290,000 compounds, 1.2% hits;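 active = inhibition above the campaign mean inhibition over all tested compounds plus 3 SD, cut at about 28% in these data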;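 also: 0% = plate median of test compound wells and 100% = 2 mM ZnCl2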
Yeast superoxide: yeast age-related superoxide inhibition as caloric restriction mimetic | S. cerevisiae aged cells, superoxide DHE fluorescence; hits give low values | superoxide response (% of plate mean), % at 10 µM | 330,000 compounds, 0.18% hits;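 active = superoxide response under a set limit, about three screen SD below normal, cut at about 65% in these data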;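 also: yeast aged for seven days with compound at 30 °C before DHE staining; 100% = average MFI of all compound-treated wells on the plate with controls excluded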
APOBEC3A inh: inhibitors of human APOBEC3A DNA deaminase | recombinant A3A, FAM/TAMRA ssDNA deamination fluorescence | inhibition, % at 20 µM | P31941 | AID 493011 | 330,000 compounds, 0.41% hits;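 active = at least 40% inhibition at 20 µM here, with at most 30% in a related deaminase screen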;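 also: plate controls were A3A with DMSO for no effect and wells lacking A3A enzyme for full effect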
CendR NRP1 mod: alters CendR peptide binding to human NRP-1 | 360,000 compounds, 0.85% hits | O14786 | FAM-RPARPAR peptide binding to NRP-1, fluorescence polarization | AID 602438 | inhibition, % at 25 µM;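 active = inhibition or corrected inhibition above about 18%, plus a signal ratio from 0.5 to 1.5, limit read from the data, passing the limit was not always enough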
A3G deaminase: inhibitors of human APOBEC3G DNA deaminase; Q9HC16; recombinant A3G, ssDNA deamination FAM/TAMRA fluorescence; inhibition, % at 20 µM; 330,000 compounds, 0.28% hits;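 active = inhibition of at least 40% at 20 µM, with no more than 30% in the related APOBEC3A deaminase screen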;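 also: plate controls were DMSO wells with A3G for no effect and wells lacking A3G enzyme for full effect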
Target sequence (Q9HC16 whole entry, looked up): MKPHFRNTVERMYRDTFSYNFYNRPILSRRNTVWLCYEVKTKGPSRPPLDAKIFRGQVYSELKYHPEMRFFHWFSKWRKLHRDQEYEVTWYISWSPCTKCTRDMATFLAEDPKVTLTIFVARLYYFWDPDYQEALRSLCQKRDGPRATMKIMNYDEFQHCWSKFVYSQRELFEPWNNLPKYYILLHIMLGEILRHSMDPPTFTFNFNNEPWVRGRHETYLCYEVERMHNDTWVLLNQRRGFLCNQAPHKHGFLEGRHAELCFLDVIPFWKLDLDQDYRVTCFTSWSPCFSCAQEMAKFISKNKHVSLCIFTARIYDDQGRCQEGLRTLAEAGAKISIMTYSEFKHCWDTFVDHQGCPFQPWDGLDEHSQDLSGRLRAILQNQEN
Starred values were filed as active, the others as inactive. Hits are enriched below; roughly 5.2% of the tested compounds scored in any of these assays.

Results for COc1ccc(Nc2cc(C)c3c(O)cccc3n2)cc1 ?
ALR inh: 84*; M18AAP inhibitor: -5; Yeast superoxide: 102; APOBEC3A inh: -3; CendR NRP1 mod: -1; A3G deaminase: 4

How did O=C(Nc1cccc2cccnc12)c1ccc(Cl)cc1Cl do in these assays?
ALR inh: -23; M18AAP inhibitor: 6; Yeast superoxide: 106; APOBEC3A inh: -1; CendR NRP1 mod: -2; A3G deaminase: -2

What do the screens show for `Nc1ccc(-c2cc(N)n(-c3ccccc3)n2)cc1`?
ALR inh: 93*; M18AAP inhibitor: 3; Yeast superoxide: 97; APOBEC3A inh: -4; CendR NRP1 mod: 8; A3G deaminase: -6

Results for CC(C)=N/N=c1\scc(C)n1Cc1ccco1 ?
ALR inh: 49; M18AAP inhibitor: 12; Yeast superoxide: 96; APOBEC3A inh: -3; CendR NRP1 mod: -6; A3G deaminase: -5

How did NS(=O)(=O)c1ccc(CCNc2nc(CN3CCCCC3)nc3sc4c(c23)CCC4)cc1 do in these assays?
ALR inh: 2; M18AAP inhibitor: -3; Yeast superoxide: 103; APOBEC3A inh: 10; CendR NRP1 mod: -3; A3G deaminase: -4

Results for CCOC(=O)c1sc2nc(OCCN3CCOCC3)cc(C)c2c1N ?
CendR NRP1 mod: -1

How did Cc1ccc(C(O)CN2C3=NCCN3c3ccccc32)cc1 (stereo not given) do in these assays?
ALR inh: 1; M18AAP inhibitor: 2; Yeast superoxide: 88; APOBEC3A inh: -1; CendR NRP1 mod: 56*; A3G deaminase: -4

What do the screens show for `Cc1ccc(Cl)cc1NC(=O)CN1CCN(C(=O)C2CCCO2)CC1` (stereo not given)?
ALR inh: -3; M18AAP inhibitor: -14; Yeast superoxide: 93; APOBEC3A inh: 2; CendR NRP1 mod: -2; A3G deaminase: -2

Results for COc1cccc(C2c3[nH]c4ccccc4c3C[C@H]3C(=O)N(c4ccccc4C(=O)N4CCC[C@H]4C(=O)O)C(=O)N23)c1 (stereo not given in full) ?
ALR inh: 98*; M18AAP inhibitor: 0; Yeast superoxide: 123; APOBEC3A inh: -3; CendR NRP1 mod: 8; A3G deaminase: -6

How did CC(C)C(=O)NN(C(=O)C(C)C)c1nc2ccccc2s1 do in these assays?
ALR inh: 95*; M18AAP inhibitor: 3; Yeast superoxide: 77; APOBEC3A inh: -1; CendR NRP1 mod: 1; A3G deaminase: 1

What do the screens show for `COc1ccc(NC(=O)CN2CCN(c3c(C)cc(C)cc3C)CC2)cc1`?
ALR inh: 1; M18AAP inhibitor: 3; Yeast superoxide: 111; APOBEC3A inh: -6; CendR NRP1 mod: 37*; A3G deaminase: -5

What do the screens show for `CC1CCCN(CCC(=O)Nc2ccc3c(c2)CCC3)C1` (stereo not given)?
ALR inh: -5; M18AAP inhibitor: -1; Yeast superoxide: 94; APOBEC3A inh: -5; CendR NRP1 mod: -10; A3G deaminase: -7

How did Cc1nc(-c2ccc(F)cc2)c(CC(=O)N2CCN(S(=O)(=O)c3cccc(Cl)c3)CC2)s1 do in these assays?
ALR inh: 1; Yeast superoxide: 104; APOBEC3A inh: -4; CendR NRP1 mod: -1; A3G deaminase: -11

What do the screens show for `O=C(CN1CCC(C(=O)c2ccc(F)cc2)CC1)Nc1ccc(F)cc1`?
ALR inh: -1; M18AAP inhibitor: -6; Yeast superoxide: 89; APOBEC3A inh: -2; CendR NRP1 mod: 12; A3G deaminase: -2

Results for CC1CC(CC(=O)NNc2nc(-c3ccccc3)cs2)C(=O)O1 (stereo not given) ?
M18AAP inhibitor: 23; Yeast superoxide: 107; APOBEC3A inh: 0; CendR NRP1 mod: 4; A3G deaminase: -2

Results for O=C(CN1CCCCC1)Nc1ccc(N2CCCCCC2)cc1 ?
ALR inh: 99*; M18AAP inhibitor: 10; Yeast superoxide: 102; APOBEC3A inh: -6; CendR NRP1 mod: -10; A3G deaminase: -10

Results for Cc1cccc(C)c1Nc1c(-c2ccc(N3CCOCC3)cc2)nc2cnccn12 ?
ALR inh: 99*; M18AAP inhibitor: 6; Yeast superoxide: 95; APOBEC3A inh: -3; CendR NRP1 mod: -17; A3G deaminase: -7

What do the screens show for `Cc1nc(-c2ccc(C#N)cc2)cs1`?
ALR inh: 3; M18AAP inhibitor: -17; Yeast superoxide: 88; APOBEC3A inh: -3; CendR NRP1 mod: -7; A3G deaminase: -2

How did O=C(O)c1ccc(S(=O)(=O)Nc2ccc(O)c(Sc3nc4ccccc4s3)c2)cc1 do in these assays?
ALR inh: 100*; M18AAP inhibitor: 20; Yeast superoxide: 77; APOBEC3A inh: 6; CendR NRP1 mod: -38; A3G deaminase: 0

How did N#Cc1ccsc1NC(=O)CSc1ncnc2ccccc12 do in these assays?
ALR inh: 98*; M18AAP inhibitor: -1; Yeast superoxide: 114; APOBEC3A inh: 8; CendR NRP1 mod: -21; A3G deaminase: 18

How did CCOC(=O)C1CCN(c2c(N3CCCCCC3)c(=O)c2=O)CC1 do in these assays?
ALR inh: -3; M18AAP inhibitor: 2; Yeast superoxide: 95; APOBEC3A inh: -5; CendR NRP1 mod: 11; A3G deaminase: -9

How did CCN(CCNC(=O)C1CCN(S(=O)(=O)CC)CC1)c1ccccc1 do in these assays?
ALR inh: 99*; M18AAP inhibitor: -5; Yeast superoxide: 80; APOBEC3A inh: -5; CendR NRP1 mod: 0; A3G deaminase: -6

How did Cc1ccc(CNC(=O)c2cc3c(-c4ccc(Cl)cc4)nn(C)c3s2)o1 do in these assays?
ALR inh: 80*; M18AAP inhibitor: -4; Yeast superoxide: 116; APOBEC3A inh: -2; CendR NRP1 mod: 11; A3G deaminase: -5

How did COc1ccc(CCNC(=O)CCCC(=O)n2nc(C)c3ccccc32)cc1OC do in these assays?
ALR inh: -8; M18AAP inhibitor: 6; Yeast superoxide: 81; APOBEC3A inh: -1; CendR NRP1 mod: 5; A3G deaminase: -4

How did CCOc1cnn(-c2ccccc2)c(=O)c1Cl do in these assays?
ALR inh: 96*; M18AAP inhibitor: -3; Yeast superoxide: 98; APOBEC3A inh: -2; CendR NRP1 mod: -9; A3G deaminase: -8

What do the screens show for `Cn1nnnc1SCc1nnc(-c2ccc(F)cc2)o1`?
M18AAP inhibitor: -14; Yeast superoxide: 85; APOBEC3A inh: -3; CendR NRP1 mod: 25*; A3G deaminase: -4

Results for CC(=O)c1ccc(NC(=S)NNC(=O)c2ccccc2[N+](=O)[O-])cc1 ?
ALR inh: 93*; M18AAP inhibitor: 13; Yeast superoxide: 110; APOBEC3A inh: 1; CendR NRP1 mod: -5; A3G deaminase: -5

What do the screens show for `O=c1[nH]c2ccc(NC(=S)Nc3ccc(F)cc3)cc2[nH]1`?
ALR inh: 90*; M18AAP inhibitor: 9; Yeast superoxide: 94; APOBEC3A inh: 1; CendR NRP1 mod: 4; A3G deaminase: -6

What do the screens show for `Cn1c(=O)n(Cc2ccc(Br)cc2)c2ccccc21`?
ALR inh: 3; M18AAP inhibitor: -3; Yeast superoxide: 94; APOBEC3A inh: -2; CendR NRP1 mod: -18; A3G deaminase: -4

What do the screens show for `C/C(=N\NC(=O)c1ccccc1Br)c1ccc(N2CCOCC2)cc1`?
ALR inh: 13; M18AAP inhibitor: -5; Yeast superoxide: 94; APOBEC3A inh: -2; CendR NRP1 mod: 9; A3G deaminase: -5

Screening data: PubChem, several laboratories
